# Activity calls are given as the source filed them.
# Experiments:
# [1] = compounds binding Alexa647 anti-His antibody – biochemical, small-molecule microarray, 635 nm fluorescence, artefact control for SMM control protein annotation, primary screen (AID 1128); conditions: higher = more signal;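 further: score merges feature fluorescence with signal-to-noise for each printed compound spot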
# [2] = tested on: Human papillomavirus type 1a E7 protein (residues 1-88); assay: HPV1a E7 small-molecule binders, primary screen, biochemical, small-molecule microarray, residues 1-88, 635 nm (AID 1129); conditions: small-molecule microarray binding, fluorescence 635 nm; higher = more signal
# [3] = molecular target: Focal adhesion kinase 1 (Homo sapiens) (UniProt Q05397); assay: PTK2 protein binding on printed compound slides – biochemical, small-molecule microarray, 635/667 nm fluorescence, BSA, DTT, primary screen (AID 1130); conditions: 635 nm fluorescence, higher = more signal;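 further: composite of spot emission at 667 nm and signal to noise over triplicate slides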
# Sequence of Focal adhesion kinase 1 (Homo sapiens) (Q05397 whole entry, looked up): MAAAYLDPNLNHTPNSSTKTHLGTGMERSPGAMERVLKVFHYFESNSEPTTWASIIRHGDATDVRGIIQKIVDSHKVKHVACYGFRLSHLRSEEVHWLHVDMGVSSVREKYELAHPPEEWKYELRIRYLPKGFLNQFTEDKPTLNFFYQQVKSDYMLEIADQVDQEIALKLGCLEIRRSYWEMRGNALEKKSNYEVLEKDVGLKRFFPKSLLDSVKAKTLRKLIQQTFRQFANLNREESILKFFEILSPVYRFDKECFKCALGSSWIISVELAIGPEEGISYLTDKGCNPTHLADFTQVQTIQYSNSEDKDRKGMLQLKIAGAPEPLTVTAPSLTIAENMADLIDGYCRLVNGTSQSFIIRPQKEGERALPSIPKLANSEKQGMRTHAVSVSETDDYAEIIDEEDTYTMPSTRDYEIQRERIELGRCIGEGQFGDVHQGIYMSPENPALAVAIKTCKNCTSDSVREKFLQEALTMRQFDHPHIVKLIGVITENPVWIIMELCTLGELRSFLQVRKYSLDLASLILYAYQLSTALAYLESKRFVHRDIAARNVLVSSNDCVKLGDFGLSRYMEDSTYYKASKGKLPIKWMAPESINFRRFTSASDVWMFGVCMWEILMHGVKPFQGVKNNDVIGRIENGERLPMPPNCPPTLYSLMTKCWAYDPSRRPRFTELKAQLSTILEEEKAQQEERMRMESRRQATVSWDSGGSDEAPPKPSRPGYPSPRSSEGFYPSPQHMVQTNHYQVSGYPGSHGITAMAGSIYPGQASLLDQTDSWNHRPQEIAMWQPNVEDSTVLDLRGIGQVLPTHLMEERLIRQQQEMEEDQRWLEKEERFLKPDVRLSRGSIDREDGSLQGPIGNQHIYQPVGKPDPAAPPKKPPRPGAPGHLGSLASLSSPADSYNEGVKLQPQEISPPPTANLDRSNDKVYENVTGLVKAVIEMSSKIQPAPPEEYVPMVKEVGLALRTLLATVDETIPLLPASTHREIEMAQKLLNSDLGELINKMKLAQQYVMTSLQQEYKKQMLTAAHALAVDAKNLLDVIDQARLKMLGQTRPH
# [4] = tested on: Fibrinogen (Alexa647-labelled); assay: Alexa647-fibrinogen binding to printed small molecules – biochemical, small-molecule microarray, 635/667 nm fluorescence, artefact control for SMM control-protein annotation, profiling panel (AID 1131); conditions: fibrinogen-A647 binding fluorescence, higher = more signal;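 further: z-score merges 667 nm fluorescence with per-spot signal-to-noise over triplicate slides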
# [5] = molecular target: Follistatin (Homo sapiens) (UniProt P19883); assay: FST protein binding to printed compounds – biochemical, small-molecule microarray, 635/667 nm fluorescence, primary screen (AID 1132); conditions: 635 nm fluorescence, higher = more signal
# Sequence of Follistatin (Homo sapiens) (P19883 whole entry, looked up): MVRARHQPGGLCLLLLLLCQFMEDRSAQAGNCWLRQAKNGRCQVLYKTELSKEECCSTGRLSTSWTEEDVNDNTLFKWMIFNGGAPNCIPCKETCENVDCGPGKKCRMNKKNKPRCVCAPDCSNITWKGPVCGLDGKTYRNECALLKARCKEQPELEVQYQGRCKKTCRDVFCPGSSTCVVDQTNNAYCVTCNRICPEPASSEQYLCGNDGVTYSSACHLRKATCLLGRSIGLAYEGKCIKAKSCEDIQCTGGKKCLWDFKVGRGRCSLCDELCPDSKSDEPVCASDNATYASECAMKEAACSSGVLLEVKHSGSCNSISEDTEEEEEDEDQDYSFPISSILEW
# [6] = molecular target: Fibroblast growth factor 2 (Homo sapiens) (UniProt P09038); assay: basic fibroblast growth factor binding to printed compounds – biochemical, small-molecule microarray, 635/667 nm fluorescence, primary screen (AID 1133); conditions: FGF2, fluorescence 635/667, higher = more signal
# Sequence of Fibroblast growth factor 2 (Homo sapiens) (P09038 whole entry, looked up): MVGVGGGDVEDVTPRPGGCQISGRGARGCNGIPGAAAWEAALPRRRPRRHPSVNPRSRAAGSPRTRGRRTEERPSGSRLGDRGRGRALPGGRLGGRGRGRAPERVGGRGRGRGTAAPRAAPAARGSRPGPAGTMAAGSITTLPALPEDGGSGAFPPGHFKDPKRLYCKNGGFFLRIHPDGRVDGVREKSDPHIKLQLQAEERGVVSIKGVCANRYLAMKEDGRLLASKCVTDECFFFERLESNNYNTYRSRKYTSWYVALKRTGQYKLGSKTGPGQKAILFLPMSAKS
# [7] = JC-1 mitochondrial potential readout, lung cancer cells – cell-based, A549, JC-1 fluorescence, basal, 24 h, 100 nL, profiling panel (AID 1138); conditions: higher = more signal;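 further: A549 lung adenocarcinoma cells under basal conditions with no added stimulus; test concentration not given here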
# Lefty1 = Lefty1 protein binding to printed compounds – biochemical, small-molecule microarray, 635/667 nm fluorescence, primary screen (AID 1139); conditions: fluorescence 635/667, higher = more signal
# [8] = tested on: wheat germ agglutinin (Triticum aestivum), Alexa647-labelled; assay: Alexa647-WGA lectin binding to printed small molecules – biochemical, small-molecule microarray, 635/667 nm fluorescence, artefact control for SMM control-protein annotation, profiling panel (AID 1140); conditions: WGA-A647 binding, 635 nm fluorescence, higher = more signal;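 further: score merges 667 nm feature emission with signal to noise over triplicate slides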
# [9] = molecular target: Luciferin 4-monooxygenase (Photinus pyralis) (UniProt P08659); assay: inhibition of purified Photinus pyralis luciferase – biochemical, luminescence, purified enzyme, 2006 set, primary screen (AID 1141); conditions: purified firefly luciferase, SteadyGlo luminescence, 30 min; higher = more signal, called active from +8 up or from −8 down;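 further: cell-free assay with purified firefly luciferase at 100 ng per well in PBS; test concentration not given here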
# Sequence of Luciferin 4-monooxygenase (Photinus pyralis) (P08659 whole entry, looked up): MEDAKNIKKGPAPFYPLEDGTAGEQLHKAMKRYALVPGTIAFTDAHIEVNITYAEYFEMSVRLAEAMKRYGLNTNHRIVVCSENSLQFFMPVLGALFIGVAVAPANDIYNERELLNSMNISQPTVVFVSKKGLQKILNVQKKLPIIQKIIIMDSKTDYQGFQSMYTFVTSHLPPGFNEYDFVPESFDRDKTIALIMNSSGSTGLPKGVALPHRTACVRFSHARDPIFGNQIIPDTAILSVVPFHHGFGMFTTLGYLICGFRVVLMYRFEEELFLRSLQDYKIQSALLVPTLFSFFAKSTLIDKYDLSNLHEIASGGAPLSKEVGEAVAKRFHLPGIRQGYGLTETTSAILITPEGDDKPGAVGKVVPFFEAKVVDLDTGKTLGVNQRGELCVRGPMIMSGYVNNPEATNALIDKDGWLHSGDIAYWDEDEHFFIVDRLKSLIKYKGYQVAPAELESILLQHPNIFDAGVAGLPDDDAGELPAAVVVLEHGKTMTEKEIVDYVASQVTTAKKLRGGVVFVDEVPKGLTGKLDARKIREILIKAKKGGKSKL
Structure (SMILES),composite z-score [1],composite z-score [2],composite z-score [3],composite z-score [4],composite z-score [5],composite z-score [6],z-score [7],composite z-score (Lefty1),composite z-score [8],z-score [9]
C=C(COC)C(=O)CC[C@H](OC(=O)c1ccccc1-c1ccccc1C(=O)O)c1cccc(OCCO)c1,2.49,1.27,0.403,-0.46,1.56,2.11,-1.02,1.65,-0.496,-4.13 (inactive)
COCCOC(=O)N1C(=O)[C@@]2(c3cc(C#CCCO)ccc31)[C@H](c1ccc(OCCO)cc1)N1[C@H](c3ccccc3)[C@H](c3ccccc3)OC(=O)[C@H]1[C@@H]2C(=O)NC[C@H](O)c1ccccc1,1.23,1.21,0.76,0.883,1.39,1.36,-1.15,1.24,0.728,-0.216 (inactive)
O=C1c2ccccc2[C@@]2(Cc3ccccc3N(CC(F)(F)F)C2=O)[C@H](c2ccc(CO)cc2)N1C1CCCCC1,-0.194,-0.07,-0.103,-0.243,1.06,1.06,0.835,0.531,-0.643,-0.637 (inactive)
COc1ccc([Si](C)(C)[C@H]2[C@H](CCO)O[C@@]3(C(=O)N(Cc4ccccc4)c4ccc(N5C(=O)c6cccc7cccc5c67)cc43)[C@@H]2C)cc1,1.38,-0.333,0.209,-0.603,-0.357,-0.751,2.33,-0.297,0.641,-1.84 (inactive)
COc1cc2c(cc1OC)CN(C(=O)[C@@H]1[C@H]3C(=O)O[C@H](c4ccccc4)[C@H](c4ccccc4)N3[C@H](c3ccccc3OCCO)[C@@]13C(=O)Nc1ccccc13)CC2,2.5,1.22,0.702,0.833,0.666,0.465,0.447,0.0595,0.849,-1.38 (inactive)
C=C(CCCC)C(=O)CC[C@@H](OC(C)=O)c1ccccc1OCCO,-0.848,-0.806,-0.523,-1.75,-0.245,-0.508,0.846,-0.0521,-0.788,-1.33 (inactive)
CC(C)[Si](OCC[C@H]1O[C@]2(C(=O)N(Cc3ccccc3)c3ccccc32)[C@@H](C)[C@@H]1[Si](C)(C)O)(C(C)C)C(C)C,-0.197,-0.694,0.104,0.618,0.122,-0.206,-0.761,0.218,0.128,-0.183 (inactive)
CCCC=C(CCC)[C@@H](NC(=O)c1ccc(C(F)(F)F)cc1)c1ccccc1,0.81,0.788,0.0363,0.0538,0.0643,-0.764,-2.54,0.0969,0.352,1.2 (inactive)
CC(C)C[C@@H]1NC(=O)[C@H]2C[C@@H](C(=O)NCCCCCC[N+](C)(C)C)[C@@H](c3ccc(O)cc3)N2C1=O,2.28,-0.194,-0.188,-1.44,1.16,0.839,-0.603,0.467,0.952,0.779 (inactive)
C[C@@H]1CC[C@H]2C(=O)N3CCC[C@H]3C(=O)N2[C@H]1c1ccc(Br)cc1,0.136,-0.366,0.335,0.0658,0.162,0.36,1.68,0.724,-0.169,-1.02 (inactive)
CC(=O)Nc1ccc([C@H]2[C@H](C)CC[C@H]3C(=O)N4[C@@H](CC[C@@H](C)[C@@H]4c4ccc(NC(C)=O)cc4)C(=O)N32)cc1,2.46,1.16,0.558,0.798,1.19,1.25,0.673,1.54,0.994,-0.765 (inactive)
CC[C@@H]1C=C(C(=O)O)[C@H](c2ccccc2)N1S(=O)(=O)c1ccc([N+](=O)[O-])cc1,1.34,1.24,0.783,-0.368,0.221,-0.715,-0.506,-0.177,1.01,0.631 (inactive)
Cc1ccc(S(=O)(=O)c2cc3oc2CC[C@@H](CO)NC(=O)N(C)Cc2cn(nn2)C[C@H](Cc2ccccc2)NC3=O)cc1,3.02,-0.157,2.07,0.814,-0.0009,0.108,1.95,-0.442,-0.0961,-1.53 (inactive)
COc1cc(Cc2cc3c(c(CCc4ccccc4)n2)[Si](C(C)C)(C(C)C)OC3)cc(OC)c1OC,0.151,-0.162,0.0612,-0.386,0.694,0.263,1.51,0.48,-0.14,0.874 (inactive)
CO[C@H]1COC(=O)CC=C[C@@H](C)COC(=O)[C@@H](C)NC(=O)CC=C[C@@H]1C,-0.505,-1.53,-1.02,-0.943,1.44,2.02,1.15,1.73,-0.673,-1.37 (inactive)
C=CCC(OC(C)=O)[C@@H]1[C@@H](N(Cc2cccc3ccccc23)C(=O)c2ccc(C)cc2)c2cc(OCCCO)ccc2N1C(=O)c1ccc(-c2ccccc2)cc1 (stereo not given in full),-0.215,-0.0588,-0.0095,-0.5,0.679,0.26,2.6,-0.0451,-0.285,-1.18 (inactive)

Structure (SMILES),composite z-score [1],composite z-score [2],composite z-score [3],composite z-score [4],composite z-score [5],composite z-score [6],z-score [7],composite z-score (Lefty1),composite z-score [8],z-score [9]
[N-]=[N+]=NCc1ccccc1C[C@]1(C(N)=O)N=C(c2ccc(OCCCO)cc2)O[C@H]1c1ccccc1CN=[N+]=[N-],3.15,0.974,1.21,0.98,1.01,0.19,1.3,-0.621,1.32,-3.84 (inactive)
NC(=O)NCC#Cc1ccc2c(c1)[C@]1(C(=O)N2)[C@H](c2ccccc2OCCO)N2[C@H](c3ccccc3)[C@H](c3ccccc3)OC(=O)[C@H]2[C@@H]1C(=O)N1CCN(c2ncccn2)CC1,0.997,1.19,0.695,0.814,1.08,1.03,-0.77,0.347,0.438,-0.538 (inactive)
C=CCC(OC(C)=O)[C@@H]1[C@@H](N(Cc2cc3ccccc3o2)C(=O)Cc2ccc(F)cc2)c2cc(OCCCO)ccc2N1C(=O)c1ccc(-c2ccccc2)cc1 (stereo not given in full),-1.6,-0.844,-0.341,-1.2,0.0166,-0.287,2.35,-0.234,-0.681,-1.06 (inactive)
CO[C@H]1O[C@H](CO)[C@@H](OC(=O)CCc2ccccc2)[C@@H]2OC(=O)[C@H](Cc3cccc(Br)c3)C/C=C/C[C@@H](Cc3cccc(Br)c3)C(=O)O[C@@H]12,0.345,0.399,-0.0961,0.0162,-1.19,-0.706,0.309,-0.752,0.978,-1.07 (inactive)
CO[C@H]1COC(=O)[C@@H](C)COC(=O)[C@H](Cc2ccccc2)NC(=O)CC=C[C@H]1C,-1.35,-0.0007,-0.62,0.177,0.932,0.771,1.04,1.27,-0.457,-0.897 (inactive)
Cc1ccc(N2C(=O)c3ccccc3[C@@H](C(=O)NCC(F)(F)F)[C@@H]2c2ccc(CO)cc2)nc1,-1.37,-2.06,-0.589,-1.4,-2.06,-0.59,-0.913,-3.17,-0.925,-0.642 (inactive)
CO[C@H]1COC(=O)[C@H](Cc2ccccc2)NC(=O)CC=C[C@@H](C)[C@H](OC)COC(=O)CC=C[C@@H]1C,0.809,0.779,-0.237,0.256,0.424,0.144,1.64,0.492,-0.12,-1.27 (inactive)
[N-]=[N+]=NCc1ccccc1[C@H]1OC(c2ccc(OCCCO)cc2)=N[C@@]1(Cc1ccccc1N=[N+]=[N-])C(=O)NCc1ccccc1,0.859,1.18,0.636,0.82,1.03,0.299,0.623,0.0912,1,-1.17 (inactive)
Cc1ccc(S[C@]2(C(=O)O)CC(=O)N(Cc3cc(C(F)(F)F)cc(C(F)(F)F)c3)[C@@H]2c2ccc(CO)cc2I)cc1,-0.339,-0.664,0.0035,-1.56,-0.251,-0.325,-0.603,-0.89,-1.09,-1.3 (inactive)
CO[C@H]1COC(=O)[C@H](C)NC(=O)CC=C[C@@H](C)[C@H](NS(=O)(=O)c2ccc(C)cc2)COC(=O)[C@@H](OCc2ccccc2)C=C[C@@H]1C,-1.04,-0.515,0.269,-0.394,0.641,0.574,1.87,1.02,-0.609,-0.893 (inactive)
C=C(CCCC)C(=O)CC[C@@H](OC(=O)c1cccnc1)c1cccc(OCCO)c1,0.419,-0.411,0.533,0.314,0.674,1.14,3.35,0.779,0.59,-3.06 (inactive)
C=C(CCCC)/C(=C/C[C@@H](OC(=O)c1ccncc1)c1cccc(OCCO)c1)c1cc(C(=O)OC)ccc1OC,0.541,1.17,0.0708,0.939,1.12,0.627,4.97,0.959,1.09,-2.22 (inactive)
C=CC[C@]1(C(=O)NCC(O)CO)N=C(c2ccc(OCCCO)cc2)O[C@H]1c1ccccc1 (stereo not given in full),0.307,0.904,0.12,0.106,-0.307,-0.651,0.985,-1.51,0.587,-0.428 (inactive)
CC1=C([C@H](O)CCc2ccccc2)[C@H](CO)[C@@H]2C(=O)N(Cc3ccccc3)C(=O)[C@@H]2C1,0.635,0.0269,0.194,0.962,0.738,0.113,0.901,0.388,0.313,0.215 (inactive)
COC(=O)c1c(CC[C@@H](CO)NC(=O)N[C@H](Cn2cc(-c3cncn3C)nn2)C(C)C)oc(C(C)=O)c1C(=O)OC,1.15,0.722,-0.205,-0.0397,0.415,1.11,-0.315,0.999,-0.0889,-0.263 (inactive)
O=C1c2ccccc2[C@](Cc2ccccc2I)(C(=O)NCC(F)(F)F)[C@H](c2ccc(CO)cc2)N1Cc1ccccc1C(F)(F)F,0.722,1.22,0.857,0.351,0.678,0.381,1.67,0.108,0.479,-0.956 (inactive)
